High-throughput results deposited in PubChem BioAssay by Sanford-Burnham Center for Chemical Genomics.
ER stress surv: ER stress cell death inhibition; CSM14.1 thapsigargin ER stress survival, ATP luminescence; relative survival (cellular ATP), % at 15 µg/mL (by protocol); 0.33% of 48,000 active; AID 1010;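 active = survival measured by cellular ATP above 50% at 15 µg/ml in the first screen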;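 also: cell death triggered by about 15 µM thapsigargin; ATP read 24 h after thapsigargin was added; plate controls were thapsigargin with DMSO for no effect and DMSO without thapsigargin for full effect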
Numbers without * were called inactive. Shown is part of a subset that was picked to be rich in hits.

SMILES | ER stress surv
COc1ccc(Br)cc1CN1CCN(C(=O)COc2ccc(Cl)cc2)CC1 | 24
COc1ccc(CN2CCN(C(=O)COc3ccc(Cl)cc3)CC2)cc1OCc1ccccc1 | 69*
CCCCCn1c(=O)c(C(=O)Nc2nc(C)cs2)c(O)c2ccccc21 | 14
CCOc1ccc(-n2c(-c3ccc(OC)cc3)nc3ccccc3c2=O)cc1 | 0
O=C(COc1ccc(Cl)cc1)N1CCN(Cc2cccc(F)c2)CC1 | -2
